Assay outcomes as filed in PubChem BioAssay.
Most compounds without a hit are left out; they make up all but 9.4% or so of the library.
HPGD block = qHTS Assay for Inhibitors of HPGD (15-Hydroxyprostaglandin Dehydrogenase) | 15-hydroxyprostaglandin dehydrogenase [NAD(+)] (Homo sapiens), P15428 | purified HPGD, NADH fluorescence kinetic, PGE2 substrate | Potency, µM, without a hit: at the highest dose activity change, negative = inhibition, actives largely listed as inhibitors | hit rate 4.3% among 150,000; active means well fitted inhibition curve with a large enough effect, not every such curve was filed as active; inconclusive means small, poorly fitted or top-dose-only effect, or another doubt; inactive means no such curve, though single readings can be large or run the other way; further: potency means the concentration at half of the fitted maximal effect; on the % scale 0 is the no-effect control and ±100 the full control effect
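NADH formation kinetics: reaction with 30 uM PGE2 and 1 mM NAD+ (final), 20 nM enzyme, Tris-HCl pH 8 with Tween 20, after 15 min compound preincubation at room temperature. Fluorescence change, last versus first of five reads.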
ALDH1A1 inh = qHTS Assay for Inhibitors of Aldehyde Dehydrogenase 1 (ALDH1A1). Purified ALDH1A1, NADH fluorescence, propionaldehyde substrate. AID 1030, 2008. Potency, µM (top dose mostly 75.3 µM), for inactives: at the highest dose activity, negative = inhibition, actives largely listed as inhibitors. hit rate 7.3% among 220,000; active means well fitted inhibition curve with a large enough effect, not every such curve was filed as active; inconclusive means small, poorly fitted or top-dose-only effect, or another doubt; inactive means no such curve, though single readings can be large or run the other way;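 further: potency means the concentration at half of the fitted maximal effect; plate controls were no enzyme wells and a reference inhibitor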
Target sequence (P00352 whole entry, looked up): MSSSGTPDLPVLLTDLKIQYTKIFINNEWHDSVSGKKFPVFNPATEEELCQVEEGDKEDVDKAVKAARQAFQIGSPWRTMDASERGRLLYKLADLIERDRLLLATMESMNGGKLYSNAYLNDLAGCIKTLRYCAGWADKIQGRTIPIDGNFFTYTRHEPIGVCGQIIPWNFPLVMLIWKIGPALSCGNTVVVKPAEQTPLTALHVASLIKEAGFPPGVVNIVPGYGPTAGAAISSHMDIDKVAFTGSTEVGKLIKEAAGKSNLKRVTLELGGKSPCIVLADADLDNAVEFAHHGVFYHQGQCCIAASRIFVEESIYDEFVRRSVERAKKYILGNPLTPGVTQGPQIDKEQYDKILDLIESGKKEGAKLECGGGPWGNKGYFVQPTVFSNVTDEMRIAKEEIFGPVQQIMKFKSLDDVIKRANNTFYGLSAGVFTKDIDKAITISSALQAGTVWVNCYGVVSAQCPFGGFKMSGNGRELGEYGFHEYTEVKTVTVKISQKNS
HTT ATP protect = qHTS Multiplex Assay to Identify Dual Action Probes in a Cell Model of Huntington: Cytoprotection (ATP); Potency, µM (doses to about 56.4 µM), for inactives: cytoprotection (ATP increase), most hits filed as activators; PC12 HTT-Q103 induced, cytoprotection, ATP luminescence, 40 h; AID 1471, 2008; hit rate 0.14% among 230,000; further: potency means the concentration at half of the fitted maximal effect; % of control where 0% means no effect; nearly all actives have a fitted effect of over 45% in size
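ATP quantification (ATPlite) reports survival of PC12 cells in which tebufenozide, 100 nM final, switches on Htt exon 1 with 103 glutamines linked to GFP; compounds are titrated.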
IMPase cell inh = qHTS Assay for Identifying the Cell-Membrane Permeable IMPase Inhibitors; Inositol monophosphatase 1 (Rattus norvegicus), P97697; CHO-M1 cells, IP1 accumulation, HTRF TR-FRET ratio; inhibition (IP1 accumulation), % at 46.1 µM; 120,000 tested, under 10 active; active means well fitted curve in the direction sought with a large enough effect in the signal ratio, not every such curve was filed as active; inconclusive means small, poorly fitted or top-dose-only effect, or a change in a side signal; inactive means no such curve, though single readings can be large or run the other way; the % refers to the signal ratio;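 further: cells stimulated with carbachol in lithium chloride buffer; plate controls were DMSO basal wells for no effect and reference inhibitor wells for full effect; higher means more IMPase inhibition seen as more IP1 and lower FRET ratio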
Target sequence (P97697 whole entry, looked up): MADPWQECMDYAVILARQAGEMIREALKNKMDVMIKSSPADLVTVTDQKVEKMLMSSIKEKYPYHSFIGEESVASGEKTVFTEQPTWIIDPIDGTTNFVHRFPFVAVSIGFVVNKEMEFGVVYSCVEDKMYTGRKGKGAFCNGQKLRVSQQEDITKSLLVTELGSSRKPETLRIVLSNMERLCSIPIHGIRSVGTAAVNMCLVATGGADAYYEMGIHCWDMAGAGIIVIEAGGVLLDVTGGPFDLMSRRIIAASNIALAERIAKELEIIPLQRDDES
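CHO-M1, 2000 cells/well, cultured 16–30 h; cpd up to 46 uM; carbachol (50 uM solution, stimulation buffer w/ 50 mM LiCl, pH 7.4), 30 min 37C; IP-One TR-FRET, 10 min RT; Ex 320/Em 665, 620; Hill-fit AC50.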
HTT aggregate = qHTS Multiplex Assay to Identify Dual Action Probes in a Cell Model of Huntington: Aggregate Formation (GFP); hit rate 1.1% among 220,000; Potency, µM (top dose mostly 46.1 µM), for inactives: top-dose activity change, negative = inhibition, hits mostly inhibitors; PC12 HttQ103-GFP aggregates, Acumen cytometry, 40 h; further: potency means the concentration at half of the fitted maximal effect; on the % scale 0 is the no-effect control and ±100 the full control effect; nearly all actives have a fitted effect of over 60% in size
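Aggregates are detected as GFP objects 1–25 µm with signal 6 STDEV over background in lysates of induced PC12 cells. These carry Huntingtin exon 1 with 103 glutamines fused to GFP under an ecdysone promoter; compounds titrated.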
IMPase Li inh = qHTS Assay for Identifying the Cell-Membrane Permeable IMPase Inhibitors: Potentiation with Lithium | CHO-M1 cells, IP1 TR-FRET (IP-One), carbachol + lithium | Potency, µM (highest dose often 59.4 µM), for the others: at the highest dose activity, negative = IMPase inhibition, hits mostly inhibitors | hit rate 0.35% among 210,000 | AID 1457, 2008;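 further: IP1 builds up when IMPase is blocked and the TR-FRET signal falls; potency means the concentration at half of the fitted maximal effect; plate controls were basal vehicle for no effect and high inhibitor control for full effect; nearly all actives have a fitted effect of over 50% in size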
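Test compounds were applied to CHO-M1 cells previously cultured for 16–30 h at 2000 per well. A small lithium amount accompanied them; after 30 min at 37C, IP1 was quantified by TR-FRET.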
Starred values were filed as active, the others as inactive; ? = inconclusive; . = not tested or not shown; [ ] = remark or other dose. Unless noted, the call rests on the fitted dose curve; in most records, active means well fitted curve in the direction sought with a large enough effect; inconclusive means small, poorly fitted or top-dose-only effect, or another doubt; inactive means no such curve, though single readings can be large; an effect the other way counts as inactive or inconclusive.

SMILES	HPGD block	ALDH1A1 inh	HTT ATP protect	IMPase cell inh	HTT aggregate	IMPase Li inh
CCCOC(=S)N/C(=N\S(=O)(=O)c1ccccc1)c1ccccc1	28.2µM*	14.1µM*	8.2%[10 µM]	-2.5	?	6.1%[38.3 µM]
CC1CCCCN1CC(=O)Nc1ccc(N2CCCCCC2)cc1 (stereo not drawn)	.	20µM*	-21.9%[10 µM]	.	-6.5%[9.22 µM]	29.5%
N=C(N)SCCc1ccc(CCSC(=N)N)cc1	-24.2%	-5.1%	16.1%[1.9 µM]	0.9	.	3.4%
Cc1ccc(C)c(NC(=O)c2cc3ccccn3n2)c1	-5.0%	5.7%	-31.4%[10 µM]	-3.2	-8.5%	7.5%[38.3 µM]
CCN1C(=O)/C(=C/c2cnn(CC)c2C)SC1=S	-15.3%	2µM*	.	.	6.4%	1.1%
Cn1c(=O)cc(SCC(=O)NCCC2=CCCCC2)c2ccccc21	7.08µM*	?	-6.6%[10 µM]	.	4.6%	-5.4%
O=C(/C(=C/O)N=Nc1ccccc1)c1ccncc1	-22.9%	1.26µM*	?	9.1	-0.2%	25.1%[38.3 µM]
O=C(C[N+]1(CC#Cc2ccccc2)CCOCC1)c1ccc(Cl)cc1	.	22.4µM*	-37.3%	.	3.6%	7.7%
c1ccc2sc(SN3CCOCC3)nc2c1	14.1µM*	3.98µM*	2.8%	-5.6	15.7%	4.9%[38.3 µM]
CC(C)(C)c1ccc(S(=O)(=O)CC(O)CSc2nc3c(cc2C#N)CCCC3)cc1 (stereo not drawn)	?	2µM*	-11.7%	-3.6	11.3%	-1.8%[38.3 µM]
CCOc1ccccc1NC(=O)CC1SC(=N)N(c2ccccc2)C1=O (stereo not drawn)	.	3.1%	18.3%[10 µM]	.	18.6%	4.6%
COc1ccc(C(Nc2cc(C)ccn2)c2ccc3ccc(C)nc3c2O)cc1 (stereo not drawn)	.	.	17.3%[10 µM]	.	-21.0%[9.22 µM]	.
Clc1ccc(Cl)c2sc(N3CCCC3)nc12	?	10µM*	-20.5%	9.1	-1.1%	-15.5%[38.3 µM]
CCCC[C@@H](NC(=O)[C@@H](Cc1cn(C(=O)OC)c2ccccc12)NC(=O)[C@H](CC(C)(C)C)NC(=O)N1[C@H](C)CCC[C@@H]1C)C(=O)O	-0.1%	6.0%	15.5%	.	.	2.1%
CCCN1C(=O)/C(=N\OCC(=O)NC23CC4CC(CC(C4)C2)C3)c2ccccc21	15.8µM*	0.282µM*	-6.5%[10 µM]	-5.3	?	1.3%
Cc1cccc(NC2=C/C(=N/S(=O)(=O)c3cccs3)c3ccccc3C2=O)c1	-13.1%	-1.4%	.	.	14.3%	-7.4%
CC(=O)c1cccc(S(=O)(=O)N2CCCC(c3nc(-c4ccc(C)o4)no3)C2)c1 (stereo not drawn)	-27.0%	10µM*	-6.7%	8.8	-7.9%	-3.4%[38.3 µM]
O=C(CSc1nnc(Cc2ccccc2)n1-c1ccc(F)cc1)N1CCOCC1	6.9%	-61.9%	12.2%	10.9	-2.6%	30.9%[38.3 µM]
O=S(=O)(N1CCCCC1)N1CCN(CC(O)COc2ccc3cc(Br)ccc3c2)CC1 (stereo not drawn)	-6.6%	?	-13.2%	-3.0	-21.1%	-110.2%[38.3 µM]
O=C(NCc1ccccc1C(F)(F)F)C12CN(Cc3ccccc3)CC1C(c1ccc([N+](=O)[O-])cc1)=NO2 (stereo not drawn)	-17.4%	25.1µM*	-9.9%[10 µM]	1.7	11.8%	-1.1%
CC(C)[C@@H](CC(=O)N[C@@H]1CCNC[C@H]1C(=O)N[C@H](CC(=O)N[C@@H](CCC(=O)O)CC(=O)O)Cc1c[nH]c2ccccc12)NC(=O)C[C@H](CO)NC(=O)[C@@H]1CCCC[C@H]1N	-15.7%	?	1.1%[1.9 µM]	.	.	1.8%
CCCN1C(=O)SC(CC(=O)Nc2ccc(Br)cc2)C1=O (stereo not drawn)	-2.6%	?	-0.3%[10 µM]	-5.7	4.8%	32.9%[38.3 µM]
CCc1ccc(-c2nc(SCC(=O)NCCOC)c(-c3ccc(C)cc3)[nH]2)cc1	.	.	.	0.6	.	.
COc1ccccc1N(O)C1CC(=O)N(c2ccc(Br)cc2)C1=O (stereo not drawn)	28.2µM*	17.8µM*	12.4%[10 µM]	1.1	14.4%	21.8%[38.3 µM]
Cc1cc(/C=C2\SC(=S)N(Cc3ccco3)C2=O)c(C)n1-c1cccnc1	-15.4%	0.282µM*	-16.3%	8.8	?	5.4%[38.3 µM]
SMILES	HPGD block	ALDH1A1 inh	HTT ATP protect	IMPase cell inh	HTT aggregate	IMPase Li inh
COC(=O)c1ccc(-n2nc(C(F)(F)F)c3c2-c2ccoc2CC3)cc1	-12.5%	?	14.6%[10 µM]	6.0[0.0738 µM]	3.1%	14.8%
COc1cc(OC)c(-c2nn3c(-c4ccncc4)nnc3s2)cc1OC	-9.9%	7.6%	9.6%	2.3	4.5%	13.2%[38.3 µM]
CCSc1nnc2c(n1)OC(CC)N(C(C)=O)c1ccccc1-2 (stereo not drawn)	.	.	.	-3.2	.	.
Brc1ccccc1C1=Nn2c(nnc2-c2ccco2)SC1	.	.	9.2%[10 µM]	.	-10.7%[9.22 µM]	.
O=C(c1ccco1)N1CCC2(CCCN(c3cccc(-c4ccccc4)c3)C2)CC1	-7.2%	25.1µM*	?	.	.	5.8%
CCOC(=O)C1=C(c2ccccc2)c2cc(OC)ccc2OC1C(=O)OCC (stereo not drawn)	-10.2%	?	-29.5%	.	.	24.8%
COc1ccccc1OCC(=O)c1[nH]c(C)c(C(C)=O)c1C	-9.1%	0.6%	-26.3%	8.7	?	23.4%[38.3 µM]
CCN(C(=O)CCS(=O)(=O)c1cc(Br)cc2c1N(C(=O)C1CC1)CC2)c1cccc(C)c1	.	.	.	3.4	.	.
COc1cc(C2c3c(oc4ccccc4c3=O)C(=O)N2Cc2ccccc2Cl)ccc1O (stereo not drawn)	.	.	.	-2.1	.	.
O=C1/C(=C/c2ccc(O)c([N+](=O)[O-])c2)SC(=S)N1Cc1ccccc1	.	3.98µM*	.	.	?	11.1%
Cn1c(=O)c(-c2cc(Br)ccc2N)nc2ccccc21	-5.3%	7.4%	-3.9%[10 µM]	-5.8	12.6µM*	3.4%[38.3 µM]
COc1ccc(-c2nc(C3CCCCC3)no2)cc1OC	?	22.4µM*	-6.5%	8.4	7.5%	20.4%[38.3 µM]
O=C(NCCc1c[nH]c2ccccc12)C1CCN(S(=O)(=O)c2ccccc2F)CC1	.	?	-25.5%	.	-5.7%	2.6%
Cn1c(=O)n(C)c2cc(N3CCCCC3)c(NC(=O)c3ccc(C(C)(C)C)cc3)cc21	.	.	.	0.5	.	.
COc1ccc(OC)c(CC(NC(C)=O)C(=O)NC2CCN(c3nnnn3-c3ccccc3)CC2)c1 (stereo not drawn)	.	.	16.9%[10 µM]	.	8.1%[9.22 µM]	.
CCN(CC)S(=O)(=O)c1ccc2oc(C(=O)NCC3COc4ccccc4O3)c(C)c2c1 (stereo not drawn)	-23.8%	14.1µM*	-42.5%	12.0	?	25.5%[38.3 µM]
N/C(=N\NC(=O)c1sccc1OCc1ccc(Cl)cc1Cl)c1ccccn1	.	-1.3%	-11.2%	.	1.78µM*	18.7%
CCOC(=O)CSC1=C(C#N)C(c2ccc(Cl)cc2)C(C(=O)OC)C(=O)N1 (stereo not drawn)	-26.4%	25.1µM*	-16.8%[0.074 µM]	?	2.8%	32.9%[38.3 µM]
